The record followed here is PubChem BioAssay AID1030 (National Center for Advancing Translational Sciences (NCATS), 2008).

Out of some 220,000 compounds screened, about 16,000 (7.3%) were called active. Roughly 25% stayed inconclusive and do not appear here. Calls follow the shape of the dose curve; as a rule, active = well fitted inhibition curve with a large enough effect (not every such curve was filed as active); inconclusive = small, poorly fitted or top-dose-only effect, or another doubt; inactive = no such curve, though single readings can be large or run the other way. Shown is part of a subset that was picked to be rich in actives.
Potency is read from the fitted curve at half-maximal effect.

Aldehyde dehydrogenase 1A1 (Homo sapiens), sequence (P00352 whole entry, looked up): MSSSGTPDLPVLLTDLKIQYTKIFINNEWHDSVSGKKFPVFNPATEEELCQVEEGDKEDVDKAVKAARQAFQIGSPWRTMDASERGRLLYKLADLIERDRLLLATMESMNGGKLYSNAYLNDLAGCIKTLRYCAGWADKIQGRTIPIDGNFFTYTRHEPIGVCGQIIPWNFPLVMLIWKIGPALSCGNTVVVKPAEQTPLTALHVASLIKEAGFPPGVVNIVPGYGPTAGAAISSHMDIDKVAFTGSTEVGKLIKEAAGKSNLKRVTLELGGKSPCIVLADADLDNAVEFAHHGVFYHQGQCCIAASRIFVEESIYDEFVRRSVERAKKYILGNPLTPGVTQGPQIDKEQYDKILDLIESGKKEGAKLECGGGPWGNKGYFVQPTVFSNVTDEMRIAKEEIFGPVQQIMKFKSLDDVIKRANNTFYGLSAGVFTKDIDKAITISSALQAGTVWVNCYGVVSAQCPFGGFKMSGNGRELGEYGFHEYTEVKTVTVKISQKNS

The assay has as its target Aldehyde dehydrogenase 1A1 (Homo sapiens) (UniProt P00352). Briefly: qHTS Assay for Inhibitors of Aldehyde Dehydrogenase 1 (ALDH1A1).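 As to activity, negative = inhibition: plate controls were no enzyme wells and a reference inhibitor.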 The following applies: Purified ALDH1A1, NADH fluorescence, propionaldehyde substrate; series mostly up to 75.3 µM; activity, negative = inhibition: at the top concentration. A general note: qHTS replaces the single test concentration by a dilution series.
With `CCN1C(=O)N[C@@H](CCc2ccccc2)C(C(=O)OC)=C1C`, the activity, negative = inhibition was 5.7% [at 13.5 µM] (inactive).

In the case of `CCOC(=O)NC(=O)/C(C#N)=C\c1ccccc1`, the Potency was 7.08 µM (active).

In the case of `CCOC(=O)C1(C)NC(c2ccco2)C2C(=O)N(c3ccccc3)C(=O)C21` (stereo unspecified), the “activity, negative = inhibition” value is 4.72% (inactive).

In the case of `CC(=O)NCCC(=O)Nc1cc(S(=O)(=O)N2CCOCC2)ccc1N1CCOCC1`, the “activity, negative = inhibition” value is 0.246% (inactive).

Consider `CCCCOc1ccc(C(=O)NN2CCN(C)CC2)cc1`, for which the “activity, negative = inhibition” value is -0.966% (inactive).

For the compound `OC(COCCC12CC3CC(CC(C3)C1)C2)CN1CCCCC1` (stereo unspecified), the Potency is 20 µM (active).

For the compound `CCc1ccc2ncc(C(=O)c3ccccc3)c(N3CCOCC3)c2c1`, the Potency is 4.47 µM (active).

Regarding `COC(=O)c1cc(NC(=O)c2nn(C)c(=O)c3ccccc23)cc(C(=O)OC)c1`, the Potency entry was “inactive”.

Consider `CCn1cc(C(=O)NCC2CCCO2)c(=O)c2cc(S(=O)(=O)N3CCCCC3)ccc21` (stereo unspecified), for which the Potency is 15.8 µM (active).

For the compound `Cc1ccc(C(=O)CNc2ccc(F)cc2)cc1`, the Potency was 11.2 µM (active).

In the case of `N#CC1=C(SCc2ccc(C#N)cc2)N=C(N)C(c2nc(-c3ccccc3)cs2)C12CCCCC2` (stereo unspecified), the “activity, negative = inhibition” value is 5.56% (inactive).

`CCCc1nc2sc3c(c2c(=O)n1NC(=O)CCCl)CCCC3`: the Potency is 14.1 µM (active).

On to `COc1ccccc1N1CCN(C(=O)C(=O)N/N=C/c2ccccc2F)CC1`, for which the “activity, negative = inhibition” value was -4.88% (inactive).

For `CCCC(=O)NC(=S)Nc1ccc(CN2CCOCC2)cc1`, the “activity, negative = inhibition” value is 0.202% (inactive).

In the case of `COc1cccc(C(O)Cc2nc3ccccc3n2C)c1OC` (stereo unspecified), the “activity, negative = inhibition” value is 3.05% (inactive).

Regarding `O=C(/C=C/c1cccc([N+](=O)[O-])c1)NCCSCc1ccco1`, the Potency was 20 µM (active).

For `Cc1cc(C)n(-c2nnc(N3CCN(c4ccccc4)CC3)nn2)n1`, the “activity, negative = inhibition” value is 4.54% (inactive).

Consider `CCc1ccc(/C=C2\SC(N3CCOCC3)=NC2=O)cc1`, for which the “activity, negative = inhibition” value is 1.81% (inactive).

`O=C(/C=C/c1ccc(Cl)cc1Cl)c1cccnc1`: the Potency is 10 µM (active).

For `Cc1nnc(SCC(=O)N2CCN(c3ccccc3)CC2)n1-c1ccccc1`, the “activity, negative = inhibition” value was -10.5% (inactive).

With `COc1ccc(OC)c(/C=N/NC(=O)CSc2nnc(C)n2-c2ccccc2)c1`, the “activity, negative = inhibition” value was -10.8% (inactive).

Regarding `Cc1ccc2cc(C)c(N3CCC(C)CC3)nc2c1`, the “activity, negative = inhibition” value is 2.97% (inactive).

For `O=C(N1CCCCC1)N1CCN(C(=O)N2CCCCC2)CC1`, the “activity, negative = inhibition” value was -13.2% (inactive).

As for `O=C(CN1C(=O)/C(=C\c2ccccc2F)SC1=S)Nc1nc2ccccc2s1`, the “activity, negative = inhibition” value was -12.3% (inactive).

Regarding `O=Cc1cn(Cc2ccccc2)nc1-c1cccnc1`, the “activity, negative = inhibition” value is -6.61% (inactive).

As to `Cc1ccccc1N/N=C/c1ccc(N2CCOCC2)cc1`, the Potency was 8.91 µM (active).

In the case of `Cn1c(=O)c2cc(S(=O)(=O)NCCC(=O)Nc3ccc(F)cc3F)ccc2n(C)c1=O`, the “activity, negative = inhibition” value is -1.54% (inactive).

In the case of `CSc1ccc(/C=N/N2CCN(Cc3ccccc3Cl)CC2)cc1`, the “activity, negative = inhibition” value is 3.55% (inactive).

Take `CC(=O)c1c(C)[nH]c(C(=O)NCCCN2CCCC2)c1C`: the “activity, negative = inhibition” value is 11.9% (inactive).

For the compound `Cc1coc2c(O)cc3c(c12)OC1(N2CCCCC2)C(=O)NCCCC31` (stereo unspecified), the Potency is 20 µM (active).

Regarding `Cc1cc(NC(=O)CN2C(=O)NC(CCc3ccccc3)C2=O)no1` (stereo unspecified), the “activity, negative = inhibition” value is -0.844% (inactive).

As for `COc1cccc(CN2CCNC(=O)C2CC(=O)N(C)CCc2ccccn2)c1` (stereo unspecified), the “activity, negative = inhibition” value is -0.0979% (inactive).

Take `Cc1cccn2c(CN(C)C3CCCc4ccccc43)c(C(=O)N3CCOCC3)nc12` (stereo unspecified): the “activity, negative = inhibition” value is -12.9% (inactive).

Regarding `CC1=C(C/C=C(\C)CCCC(C)CCCC(C)CCCC(C)C)C(=O)c2ccccc2C1=O` (stereo unspecified), the “activity, negative = inhibition” value is -3.01% (inactive).

On to `CCNC(=O)COc1cc(C)c(Br)c(C)c1`, for which the “activity, negative = inhibition” value was 10% (inactive).

As for `COc1ccccc1C1CCN(c2ccc([N+](=O)[O-])cn2)CC1`, the “activity, negative = inhibition” value is -3.06% (inactive).

For `ClC1(Cl)CC1CSc1ncn[nH]1` (stereo unspecified), the “activity, negative = inhibition” value was 2.15% (inactive).

As for `CCOc1ccc(N(CC(=O)NCc2ccc(OC)cc2)S(=O)(=O)c2c(C)noc2C)cc1`, the “activity, negative = inhibition” value is -6.14% (inactive).

Regarding `CCOc1ccccc1Nc1ccc(C(=O)O)cc1[N+](=O)[O-]`, the “activity, negative = inhibition” value is 4.42% (inactive).

As to `O=C(c1ccc(N2CCOCC2)c([N+](=O)[O-])c1)N1CCN(S(=O)(=O)c2cccs2)CC1`, the “activity, negative = inhibition” value is -2.66% (inactive).

In the case of `O=C(Cc1c(F)cccc1Cl)Nc1ccc(-n2cnnn2)cc1`, the “activity, negative = inhibition” value was -5.57% (inactive).

For `OCC1(Cc2ccccc2)CCN(Cc2cc3ccccc3o2)CC1`, the “activity, negative = inhibition” value is 5.22% (inactive).

Regarding `CCOc1ccc(NC(=O)NNC(=O)c2ccc(Cl)cc2Cl)cc1`, the “activity, negative = inhibition” value was 3.26% (inactive).

Take `O=C(CSc1nnc(-c2ccc([N+](=O)[O-])cc2)o1)Nc1ccccn1`: the “activity, negative = inhibition” value is 7.02% (inactive).

For `CCCOC(=O)c1[nH]c2c(c1C)C(=O)CC(c1cccs1)C2` (stereo unspecified), the “activity, negative = inhibition” value is 12.3% (inactive).

On to `COc1ccccc1NC(=O)C1=C(C)Nc2nnnn2C1c1cccc(Br)c1` (stereo unspecified), for which the “activity, negative = inhibition” value is -5.9% (inactive).

Take `COc1ccc(C(CC(=O)Nc2ccc(C)cc2)NC(=O)C(F)(F)F)cc1` (stereo unspecified): the “activity, negative = inhibition” value is 7.22% (inactive).

On to `Cc1noc(C)c1COc1cccc(C(=O)Nc2cccnc2)c1`, for which the “activity, negative = inhibition” value is 12.2% (inactive).

`CCCN(CC(=O)Nc1ccccc1C)C(=O)c1cc(=O)[nH]c2ccccc12`: the “activity, negative = inhibition” value was -3.3% (inactive).

For `COc1ccc(C(CCNCc2ccccc2F)c2ccc(F)cc2)cc1` (stereo unspecified), the “activity, negative = inhibition” value is -5.1% (inactive).

Take `N#Cc1ccc(-c2nc3cc(C#N)c(C#N)cc3nc2-c2ccccc2)cc1C#N`: the “activity, negative = inhibition” value was 23.4% (inactive).

For `C=CCOCCN(C)C1=NS(=O)(=O)c2ccccc21`, the “activity, negative = inhibition” value was 11.4% (inactive).

On to `C/C(=C\c1ccco1)CN1CCC(N2CCC(C(=O)N3CCOCC3)CC2)CC1`, for which the “activity, negative = inhibition” value was -2.56% (inactive).

On to `CCOC(=O)c1cnc2c(c(C)nn2CC)c1Cl`, for which the “activity, negative = inhibition” value was -22.9% (inactive).

For `COc1ccc(CN2CCC(c3nc4ccc(Cl)cc4[nH]3)CC2)cc1`, the “activity, negative = inhibition” value was 10.1% (inactive).

For the compound `CCCCN(C)C(=O)c1ccc2c(c1)N(CC)C(=O)c1ccccc1S2(=O)=O`, the “activity, negative = inhibition” value is 8.84% (inactive).

Take `CCCc1cc(-c2n[nH]c(=S)n2CC)c2ccccc2n1`: the “activity, negative = inhibition” value was -0.903% (inactive).

As for `NC(=O)CC[C@@H]1NC(=O)[C@H](CO)NC(=O)c2cc([N+](=O)[O-])cc(I)c2NCC[C@@H](C(N)=O)NC1=O`, the Potency was 12.6 µM (active).

On to `O=C1NC(=Nc2ccc(Cl)cc2)SC1Cc1cccc(Cl)c1Cl` (stereo unspecified), for which the “activity, negative = inhibition” value is 17.6% (inactive).

As to `COc1cccc(CNC(=O)CCN2C(=S)NC(C)(C)CC2C)c1` (stereo unspecified), the “activity, negative = inhibition” value was -4.03% (inactive).

On to `O=C1c2ccccc2S(=O)(=O)N1CC(O)Cn1c2ccccc2c2ccccc21` (stereo unspecified), for which the Potency was 14.1 µM (active).

For `COc1cccc(NC(=O)CN(C)C(C)C(=O)Nc2ccc(C#N)cc2)c1` (stereo unspecified), the “activity, negative = inhibition” value is 1.94% (inactive).

For the compound `Cc1ccc(S(=O)(=O)NC(=O)N2CCCN(Cc3ccc(F)cc3)CC2)cc1`, the “activity, negative = inhibition” value was 8.46% (inactive).

As for `COC(=O)c1ccc(NC(=O)Nc2ccc(C)cc2)cc1`, the “activity, negative = inhibition” value is 18.1% (inactive).

For `O=[N+]([O-])c1cc(S(=O)(=O)CCCN2CCOCC2)ccc1F`, the “activity, negative = inhibition” value was -2.48% (inactive).

Turning to `Cc1ccc(C)c(-n2ccnc2SCC(N)=O)c1`, the “activity, negative = inhibition” value is 21.3% (inactive).
